# Measured values published in publication PMC6602471.
# Whole data set: some 1,300 sequences, median “log fluorescence intensity” near 8.9, cut for the highest 2% near 13. The list comes from a sample in which the highest values are over-represented; it also holds similar and randomly drawn sequences.
# Target: T1, ELK1 (Homo sapiens, UniProt P19419 1-428)
# T1 sequence: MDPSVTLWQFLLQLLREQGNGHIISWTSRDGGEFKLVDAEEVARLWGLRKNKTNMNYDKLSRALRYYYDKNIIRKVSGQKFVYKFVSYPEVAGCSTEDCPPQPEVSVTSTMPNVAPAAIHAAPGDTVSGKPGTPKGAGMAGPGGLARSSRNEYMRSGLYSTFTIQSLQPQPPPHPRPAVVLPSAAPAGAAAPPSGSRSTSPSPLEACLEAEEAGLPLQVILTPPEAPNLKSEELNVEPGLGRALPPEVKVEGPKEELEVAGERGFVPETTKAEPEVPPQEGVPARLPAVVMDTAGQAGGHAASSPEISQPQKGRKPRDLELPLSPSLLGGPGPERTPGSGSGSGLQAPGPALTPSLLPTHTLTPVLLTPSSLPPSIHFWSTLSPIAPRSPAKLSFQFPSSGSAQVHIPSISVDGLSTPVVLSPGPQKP
# Assay: custom PBM; custom protein-binding microarray; buffer, salt, pH and temperature not stated; high values mean tight binding
# Conditions: dsDNA, one strand shown
row,Sequence,binding signal
1,CGGAAGTGTCGTAAACGTCGGATATCCGGTTCTTTTGTCTTGATTCGCTTGACGCTGCTG,12.5 log fluorescence intensity
2,CGGAAGTGTCGTAAACGTTGGATATCCGGTTCTTCTGTCTTGATTCGCTTGACGCTGCTG,11.4 log fluorescence intensity
3,TGGAAGTGTCGTAAACGTCGGATATCCGGTTCTTCTGTCTTGATTCGCTTGACGCTGCTG,12.5 log fluorescence intensity
4,CGGAAGTGTCGTAAACGCCGGATATCCGGTTCTTCTGTCTTGATTCGCTTGACGCTGCTG,13.3 log fluorescence intensity
5,CGGAAGGGTCGTAAACGTCGGATATCCGGTTCTTCTGTCTTGATTCGCTTGACGCTGCTG,12.1 log fluorescence intensity
6,CTGGGACTTGACCCAACTCTGCTACGTGGGTCGTTTGTCTTGATTCGCTTGACGCTGCTG,8.94 log fluorescence intensity
7,CACAATATTTACAGTAATGTAGCACGCGTAACTCCTGTCTTGATTCGCTTGACGCTGCTG,8.95 log fluorescence intensity
8,TACTGACTTATATATGCTAATGCACATGAATAGACCGTCTTGATTCGCTTGACGCTGCTG,8.92 log fluorescence intensity
9,GCTGCTGCGGTGCTTACCCCACCGGATGTGACCCCGGTCTTGATTCGCTTGACGCTGCTG,10.2 log fluorescence intensity
10,GCTCCTGCGGTGCATACCCCACCGGATGTGACCCCGGTCTTGATTCGCTTGACGCTGCTG,10.3 log fluorescence intensity
11,TGTCGGGCAAGGGAATGTAGATCACGTGAATGAAAAGTCTTGATTCGCTTGACGCTGCTG,9.09 log fluorescence intensity
12,GGAAAAAGGCCCCGGGTAACACCGGAAGTGGGCTTAGTCTTGATTCGCTTGACGCTGCTG,12.6 log fluorescence intensity
13,CGGAAGTGTCGTCAACGTCGGATATCCGGTTCTTCTGTCTTGATTCGCTTGACGCTGCTG,12.6 log fluorescence intensity
14,CACAATTTTTACAGTAATTTAGCACGCGTAACTCCTGTCTTGATTCGCTTGACGCTGCTG,8.93 log fluorescence intensity
15,TAAAGGGAAGACGGTTGTGGTGGTTCCGGGTATTAAGTCTTGATTCGCTTGACGCTGCTG,11.1 log fluorescence intensity
16,TCCGGCTACCAGCTCCACCCACTTCAGGCCTTGTCGGTCTTGATTCGCTTGACGCTGCTG,9.01 log fluorescence intensity
17,CGGAAGTGTCGCAAACGTCGGATATCCGGTTCTTCTGTCTTGATTCGCTTGACGCTGCTG,12.5 log fluorescence intensity
18,CGGAAGTGTCGTAAACGTCGGATATCCGGTTGTTCTGTCTTGATTCGCTTGACGCTGCTG,12.5 log fluorescence intensity
19,TAAAGGGAAGACGGTTGTGGTAGATCCGGGTATTAAGTCTTGATTCGCTTGACGCTGCTG,9.61 log fluorescence intensity
20,GTGTATAGGATCCCATCCAACACACCTGTTAAAATGGTCTTGATTCGCTTGACGCTGCTG,8.91 log fluorescence intensity
21,CGGAAGTGTCGTAAAGGTCGGATATCCGGTTCTTCTGTCTTGATTCGCTTGACGCTGCTG,12.4 log fluorescence intensity
22,CACTATTTTTACAGTAATGTAGCACGCGTAACTCCTGTCTTGATTCGCTTGACGCTGCTG,8.94 log fluorescence intensity
23,CGGGGACTTGACCCAACTCTGCCACGTGGGTCGTTTGTCTTGATTCGCTTGACGCTGCTG,8.96 log fluorescence intensity

row,Sequence,binding signal
1,CTGCATAGGACTTCTTCCCTGAAGCAATTGATAACCGTCTTGATTCGCTTGACGCTGCTG,8.94 log fluorescence intensity
2,GGAAAAAGGCCCAGGGTAACACCGGAAGCGGGCTTAGTCTTGATTCGCTTGACGCTGCTG,10.5 log fluorescence intensity
3,CGGAAGTGTCGTAAACGTAGGATATCCGGTTCTTCTGTCTTGATTCGCTTGACGCTGCTG,11.8 log fluorescence intensity
4,CGTAAGTGTCGTAAACGTCGGATATCCGGTTCTTCTGTCTTGATTCGCTTGACGCTGCTG,12.4 log fluorescence intensity
5,TCCGGCTACCAGCTCCACCCACTTCAGTCCTTGTAGGTCTTGATTCGCTTGACGCTGCTG,9.06 log fluorescence intensity
6,CGGAAGTGTCGTAAACGTCGGATATCCGGTTCGTCTGTCTTGATTCGCTTGACGCTGCTG,12.4 log fluorescence intensity
7,CGGAAGTGTCGTAAACGTCGGATATCCGGTCCTTCTGTCTTGATTCGCTTGACGCTGCTG,12.6 log fluorescence intensity
8,TGTCGGGTAAGGGAATGTAGATCACGTGAATGACAAGTCTTGATTCGCTTGACGCTGCTG,8.94 log fluorescence intensity
9,GACTAATTTCTGCCCTTATTCGCACGTGCCATAACAGTCTTGATTCGCTTGACGCTGCTG,8.95 log fluorescence intensity
10,CACAATTTTTACAGTAATGTAGCACGCGTAATTCCTGTCTTGATTCGCTTGACGCTGCTG,8.98 log fluorescence intensity
11,CGGACGTGTCGTAAACGTCGGATATCCGGTTCTTCTGTCTTGATTCGCTTGACGCTGCTG,12.2 log fluorescence intensity
12,GTGCATAGGATCCCATCCAACACACGTGTTAAAATGGTCTTGATTCGCTTGACGCTGCTG,9 log fluorescence intensity
13,CCGAAGTGTCGTAAACGTCGGATATCCGGTTCTTCTGTCTTGATTCGCTTGACGCTGCTG,12.6 log fluorescence intensity
14,CGGAAGTGTCGTAAACGTCGGATATGCGGTTCTTCTGTCTTGATTCGCTTGACGCTGCTG,9.16 log fluorescence intensity
15,TAAAGGGAAGACGCTTGTGGTAGTTCCGGGTATTAAGTCTTGATTCGCTTGACGCTGCTG,11 log fluorescence intensity
16,CGGAAGTGCCGTAAACGTCGGATATCCGGTTCTTCTGTCTTGATTCGCTTGACGCTGCTG,12.5 log fluorescence intensity
17,TGGCGGGTAAGGGAATGTAGATCACGTGAATGAAAAGTCTTGATTCGCTTGACGCTGCTG,8.95 log fluorescence intensity
18,GCTGCCGCGGTGCATACCCCACCGGATGTGACCCCGGTCTTGATTCGCTTGACGCTGCTG,10.5 log fluorescence intensity
19,CGGAAGTGTCGTAAACGTCGAATATCCGGTTCTTCTGTCTTGATTCGCTTGACGCTGCTG,11.7 log fluorescence intensity
20,GTGTATAGGATCCCATCCAACACACGTGATAAAATGGTCTTGATTCGCTTGACGCTGCTG,8.94 log fluorescence intensity
21,CACAATTTTAACAGTAATGTAGCACGCGTAACTCCTGTCTTGATTCGCTTGACGCTGCTG,8.9 log fluorescence intensity
22,TCCGGTTACCAGCTCCACCCACTTCAGGCCTTGTAGGTCTTGATTCGCTTGACGCTGCTG,8.91 log fluorescence intensity
23,CGGAAGTGTCGTAAACGTGGGATATCCGGTTCTTCTGTCTTGATTCGCTTGACGCTGCTG,11.4 log fluorescence intensity

row,Sequence,binding signal
1,GATTAATTTCTGCCCTTATTCGCACGTGCCATACCAGTCTTGATTCGCTTGACGCTGCTG,8.97 log fluorescence intensity
2,TAAAGGGAAGGCGGTTGTGGTAGTTCCGGGTATTAAGTCTTGATTCGCTTGACGCTGCTG,11.5 log fluorescence intensity
3,CAGCATAGGACTTCTTCCCTGAAACAATTGATAACCGTCTTGATTCGCTTGACGCTGCTG,8.97 log fluorescence intensity
4,CGGAAGTGTCGTAAACGTCAGATATCCGGTTCTTCTGTCTTGATTCGCTTGACGCTGCTG,11.2 log fluorescence intensity
5,GGAAAAAGACCCAGGGTAACACCGGAAGTGGGCTTAGTCTTGATTCGCTTGACGCTGCTG,11 log fluorescence intensity
6,TACTAACTTATATATGCGAATGCACATGAATAGACCGTCTTGATTCGCTTGACGCTGCTG,8.93 log fluorescence intensity
7,TAAAGGGAAGACGGTTGTGGTAGTTCCGGGAATTAAGTCTTGATTCGCTTGACGCTGCTG,11.2 log fluorescence intensity
8,GGAAAAAGGCCCAGGGTAACACCGCAAGTGGGCTTAGTCTTGATTCGCTTGACGCTGCTG,8.91 log fluorescence intensity
9,CGGAAGTGTCGTGAACGTCGGATATCCGGTTCTTCTGTCTTGATTCGCTTGACGCTGCTG,11.8 log fluorescence intensity
10,CGGAAGTGTCGTAAACGTCGGATATACGGTTCTTCTGTCTTGATTCGCTTGACGCTGCTG,9.29 log fluorescence intensity
11,GCTGCTGCGGTGCATAGCCCACCGGATGTGACCCCGGTCTTGATTCGCTTGACGCTGCTG,10.4 log fluorescence intensity
12,CGGAAGTGTCGTAAACGTCGGATATCCGGTGCTTCTGTCTTGATTCGCTTGACGCTGCTG,12.5 log fluorescence intensity
13,TCCGGCTACCAGGTCCACCCACTTCAGGCCTTGTAGGTCTTGATTCGCTTGACGCTGCTG,8.9 log fluorescence intensity
14,GGAATAAGGCCCAGGGTAACACCGGAAGTGGGCTTAGTCTTGATTCGCTTGACGCTGCTG,10.9 log fluorescence intensity
15,CGGAAGTGTCGTAAACGTCGGATATCCGGTTCCTCTGTCTTGATTCGCTTGACGCTGCTG,12.5 log fluorescence intensity
16,CGGATGTGTCGTAAACGTCGGATATCCGGTTCTTCTGTCTTGATTCGCTTGACGCTGCTG,12.2 log fluorescence intensity
17,GGAAAAAGGCCCAGGGTAACCCCGGAAGTGGGCTTAGTCTTGATTCGCTTGACGCTGCTG,10.5 log fluorescence intensity
18,TAAAGGGAAGACGGTTGTGGTAGTTCCGCGTATTAAGTCTTGATTCGCTTGACGCTGCTG,9.44 log fluorescence intensity
19,TACTGACTTATATATGCGGATGCACATGAATAGACCGTCTTGATTCGCTTGACGCTGCTG,9.12 log fluorescence intensity
20,TAAAGGGAAGACGGTGGTGGTAGTTCCGGGTATTAAGTCTTGATTCGCTTGACGCTGCTG,11.1 log fluorescence intensity
21,GATTAATTTCTGCCCTTATTCGCACGTGCCCTAACAGTCTTGATTCGCTTGACGCTGCTG,8.97 log fluorescence intensity
